Laboratory results published in the supplement of paper PMC10849652.
Of roughly 7,900 targets only a part is listed; those with a hit were picked by preference. About 0.6% of all pairs of compound and target were hits.

Key:
Test in all cases: log2 fold change, soluble protein after heating vs DMSO (PISA); higher = thermal stabilisation; K562 cells, 10 uM, 30 min; active = over 0.2 and 3.5 SD of the protein, either way, in both replicates (recomputed)
[1] = compound: CC1=C(C=C(C=C1)NC(=O)C2=CC(=CC=C2)C(C)(C)C#N)NC3=CC4=C(C=C3)N=CN(C4=O)C
Method in brief: (§1)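 For each measurement, 10 μM compound was applied for 30 min to K562 cells at 2×10^6 cells/mL. Aliquots were heated for 3 min across 48°C-58°C, pooled, and extracted in PBS with 0.5% NP-40 at 4°C; the supernatant after 21,000xg for 90 min was soluble protein. This was quantified by TMTpro 16plex LC-MS/MS with channel sums equalised, and thermal stability was reported relative to control samples from duplicates, on a log2 fold-change scale.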

[2] = compound: CC1=C(C=C(C=C1)NC(=O)C2=CC(=CC=C2)N(C)C)NC(=O)C3=CC=C(C=C3)O
Method in brief: as §1

[3] = compound: CC1=CC=C(C=C1)SC2=C3C=C(SC3=CN=C2)C(=O)N
Method in brief: as §1

[4] = compound: CC1=NC(=CC=C1)C2=C(N=C(N2)C(C)(C)C)C3=CC4=NC=CN=C4C=C3
Method in brief: as §1

[5] = compound: CCCCN(Cc1ccc(C(=O)NO)cc1)C(=O)Nc1ccccc1 [Nexturastat A]
Method in brief: as §1

[6] = compound: CCCS(=O)(=O)Nc1ccc(F)c(C(=O)c2c[nH]c3ncc(-c4ccc(Cl)cc4)cc23)c1F [vemurafenib]
Method in brief: as §1

[7] = compound: CCCS(=O)(=O)Nc1ccc(F)c(C(=O)c2c[nH]c3ncc(Cl)cc23)c1F
Method in brief: as §1

[8] = compound: CCCc1cc(C)[nH]c(=O)c1CNC(=O)c1cc(-c2ccnc(N3CCN(C)CC3)c2)cc2c1cnn2C(C)C
Method in brief: as §1

[9] = compound: CCN(CC)Cc1ccc2cc(COC(=O)Nc3ccc(C(=O)NO)cc3)ccc2c1 [givinostat]
Method in brief: as §1

[10] = compound: CCN(CCCOc1ccc2c(Nc3cc(CC(=O)Nc4cccc(F)c4)[nH]n3)ncnc2c1)CCOP(=O)(O)O [barasertib]
Method in brief: as §1

[11] = compound: CC[C@@H]1C(=O)N(C)c2cnc(Nc3ccc(C(=O)NC4CCN(C)CC4)cc3OC)nc2N1C1CCCC1
Method in brief: as §1

[12] = compound: CC[C@@H]1C(=O)N(C)c2cnc(Nc3ccc(C(=O)N[C@H]4CC[C@H](N5CCN(CC6CC6)CC5)CC4)cc3OC)nc2N1C(C)C [volasertib]
Method in brief: as §1

[13] = compound: CC[C@H](C)N1C=C(C2=C(C=C(C=C21)C3=CN=C(C=C3)N4CCNCC4)C(=O)NCC5=C(C=C(NC5=O)C)C)C
Method in brief: as §1

[14] = compound: CC[C@H](C)[C@@H](C(=O)N[C@@H]([C@@H](C)O)C(=O)N[C@@H](CC(C)C)C(=O)[C@]1(CO1)C)NC(=O)[C@H]([C@@H](C)CC)N(C)C(=O)C [epoxomicin]
Method in brief: as §1

[15] = compound: CCn1c(C(=O)N(C2CC2)C2CC2)cc2c3c(ncn3C)c(Nc3cc(C)n(C)n3)nc21
Method in brief: as §1

[16] = compound: CCn1cc(-c2ccnc3[nH]c(-c4cccc(CN(C)C)c4)cc23)c(-c2ccc(NC(=O)N(C)C)cc2)n1
Method in brief: as §1

[17] = compound: CN(C)CC(=O)Nc1ccc2[nH]c(=O)c3ccccc3c2c1
Method in brief: as §1

[18] = compound: CN(CCOC1=CC=C(C=C1)C[C@H]2C(=O)NC(=O)S2)C3=CC=CC=N3 (racemic) [rosiglitazone]
Method in brief: as §1

[19] = compound: CN1C2=C(C3=C1C(=O)N(N=C3)CC4=CC(=CC=C4)N)SC(=C2)S(=O)C
Method in brief: as §1

[20] = compound: CN1CCC(CNc2ccc3ncc(-c4cccc(OC(F)(F)F)c4)n3n2)CC1
Method in brief: as §1

Measured: log2 fold change

SAMSN1 isoform 3 (UniProt Q9NSI8)
Sequence of UniProt Q9NSI8 (Q9NSI8 whole entry, looked up): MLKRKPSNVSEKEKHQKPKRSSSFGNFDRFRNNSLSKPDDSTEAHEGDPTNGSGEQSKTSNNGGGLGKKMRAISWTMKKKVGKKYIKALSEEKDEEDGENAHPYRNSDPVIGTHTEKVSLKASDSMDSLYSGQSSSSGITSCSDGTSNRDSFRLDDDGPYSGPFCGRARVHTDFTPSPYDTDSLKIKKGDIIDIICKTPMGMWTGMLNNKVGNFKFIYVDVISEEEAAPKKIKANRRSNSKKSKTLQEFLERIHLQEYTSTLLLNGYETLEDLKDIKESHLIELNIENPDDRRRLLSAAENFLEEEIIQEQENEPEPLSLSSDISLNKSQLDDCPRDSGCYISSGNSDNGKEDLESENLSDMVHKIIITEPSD
inactive: [1] 0.014 | [2] -0.011 | [3] 0.029 | [4] 0.017 | [5] -0.027 | [6] -0.001 | [7] 0.029 | [8] 0 | [9] 0.02 | [10] 0.042 | [11] -0.069 | [12] -0.153 | [13] 0.026 | [14] 0.018 | [15] -0.02 | [16] -0.065 | [17] 0.017 | [18] 0.067 | [19] 0
active: [20] -0.253

SESN2 (UniProt P58004)
Sequence of UniProt P58004 (P58004 whole entry, looked up): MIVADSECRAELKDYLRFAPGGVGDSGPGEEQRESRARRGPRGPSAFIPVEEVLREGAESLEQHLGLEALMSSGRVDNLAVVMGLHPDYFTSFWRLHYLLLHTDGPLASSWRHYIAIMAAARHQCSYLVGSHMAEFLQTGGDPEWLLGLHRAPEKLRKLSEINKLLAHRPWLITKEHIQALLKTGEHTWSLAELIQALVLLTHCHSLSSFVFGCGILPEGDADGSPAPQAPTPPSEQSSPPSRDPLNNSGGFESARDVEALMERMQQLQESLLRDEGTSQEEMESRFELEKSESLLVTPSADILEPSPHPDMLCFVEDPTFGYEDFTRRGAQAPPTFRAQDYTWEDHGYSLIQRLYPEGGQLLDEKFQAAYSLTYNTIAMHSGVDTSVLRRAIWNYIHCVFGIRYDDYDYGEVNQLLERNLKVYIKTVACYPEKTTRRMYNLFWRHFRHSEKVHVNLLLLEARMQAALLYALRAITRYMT
inactive: [1] 0.166 | [2] -0.069 | [3] -0.017 | [4] -0.031 | [5] 0.094 | [6] 0.194 | [7] 0.186 | [8] 0.19 | [9] 0.046 | [10] 0.119 | [11] -0.244 | [13] 0.165 | [14] 0.083 | [15] 0.061 | [16] -0.292 | [17] 0.115 | [18] -0.081 | [19] 0.015 | [20] -0.247
active: [12] -0.522

RB1CC1 (UniProt Q8TDY2)
Sequence of UniProt Q8TDY2 (Q8TDY2 whole entry, looked up): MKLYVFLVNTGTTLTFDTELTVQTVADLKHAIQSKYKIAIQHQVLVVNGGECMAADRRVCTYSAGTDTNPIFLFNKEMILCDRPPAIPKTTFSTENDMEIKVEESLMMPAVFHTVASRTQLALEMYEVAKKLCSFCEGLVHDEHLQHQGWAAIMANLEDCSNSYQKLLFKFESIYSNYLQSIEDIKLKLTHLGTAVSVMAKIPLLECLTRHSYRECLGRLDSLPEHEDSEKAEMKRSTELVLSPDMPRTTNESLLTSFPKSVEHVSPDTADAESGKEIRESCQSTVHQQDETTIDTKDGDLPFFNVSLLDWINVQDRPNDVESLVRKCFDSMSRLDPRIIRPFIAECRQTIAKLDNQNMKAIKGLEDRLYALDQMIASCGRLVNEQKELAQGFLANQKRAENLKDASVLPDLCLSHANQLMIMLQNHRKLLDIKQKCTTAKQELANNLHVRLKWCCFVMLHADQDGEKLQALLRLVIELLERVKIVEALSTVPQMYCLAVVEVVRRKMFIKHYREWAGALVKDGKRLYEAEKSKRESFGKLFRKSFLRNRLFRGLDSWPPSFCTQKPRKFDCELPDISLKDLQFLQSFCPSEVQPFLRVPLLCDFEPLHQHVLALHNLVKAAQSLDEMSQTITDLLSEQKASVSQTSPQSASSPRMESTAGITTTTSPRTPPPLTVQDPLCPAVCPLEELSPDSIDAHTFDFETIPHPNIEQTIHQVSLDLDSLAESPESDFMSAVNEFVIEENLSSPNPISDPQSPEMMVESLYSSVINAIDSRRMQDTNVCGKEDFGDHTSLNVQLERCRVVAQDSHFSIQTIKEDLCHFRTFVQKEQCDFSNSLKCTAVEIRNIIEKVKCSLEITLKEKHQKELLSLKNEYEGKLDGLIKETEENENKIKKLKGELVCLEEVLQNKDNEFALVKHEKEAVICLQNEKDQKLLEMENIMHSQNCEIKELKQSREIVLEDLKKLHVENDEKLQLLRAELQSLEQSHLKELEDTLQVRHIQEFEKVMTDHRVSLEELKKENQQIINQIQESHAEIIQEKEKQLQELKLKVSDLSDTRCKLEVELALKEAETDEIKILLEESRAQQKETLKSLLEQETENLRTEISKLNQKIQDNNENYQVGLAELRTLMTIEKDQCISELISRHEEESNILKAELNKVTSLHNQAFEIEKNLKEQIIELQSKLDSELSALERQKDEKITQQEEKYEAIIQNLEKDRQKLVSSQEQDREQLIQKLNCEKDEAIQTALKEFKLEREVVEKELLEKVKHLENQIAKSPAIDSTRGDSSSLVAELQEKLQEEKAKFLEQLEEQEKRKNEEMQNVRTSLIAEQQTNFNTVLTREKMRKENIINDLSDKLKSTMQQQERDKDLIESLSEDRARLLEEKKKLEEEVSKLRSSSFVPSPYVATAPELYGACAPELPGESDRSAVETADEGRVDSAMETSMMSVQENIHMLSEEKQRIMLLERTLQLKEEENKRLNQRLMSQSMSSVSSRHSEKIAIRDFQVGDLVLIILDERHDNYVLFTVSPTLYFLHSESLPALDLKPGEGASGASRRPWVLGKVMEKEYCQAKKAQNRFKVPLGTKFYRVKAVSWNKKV
inactive: [1] -0.061 | [2] -0.005 | [3] 0.025 | [4] -0.031 | [5] 0.161 | [6] -0.022 | [7] -0.034 | [8] 0.147 | [9] 0.102 | [10] -0.008 | [11] 0.051 | [12] -0.022 | [13] -0.086 | [14] 0.063 | [15] -0.118 | [16] -0.07 | [17] -0.077 | [18] 0.01 | [19] 0.047 | [20] -0.116

RPA1 (UniProt P27694)
Sequence of UniProt P27694 (P27694 whole entry, looked up): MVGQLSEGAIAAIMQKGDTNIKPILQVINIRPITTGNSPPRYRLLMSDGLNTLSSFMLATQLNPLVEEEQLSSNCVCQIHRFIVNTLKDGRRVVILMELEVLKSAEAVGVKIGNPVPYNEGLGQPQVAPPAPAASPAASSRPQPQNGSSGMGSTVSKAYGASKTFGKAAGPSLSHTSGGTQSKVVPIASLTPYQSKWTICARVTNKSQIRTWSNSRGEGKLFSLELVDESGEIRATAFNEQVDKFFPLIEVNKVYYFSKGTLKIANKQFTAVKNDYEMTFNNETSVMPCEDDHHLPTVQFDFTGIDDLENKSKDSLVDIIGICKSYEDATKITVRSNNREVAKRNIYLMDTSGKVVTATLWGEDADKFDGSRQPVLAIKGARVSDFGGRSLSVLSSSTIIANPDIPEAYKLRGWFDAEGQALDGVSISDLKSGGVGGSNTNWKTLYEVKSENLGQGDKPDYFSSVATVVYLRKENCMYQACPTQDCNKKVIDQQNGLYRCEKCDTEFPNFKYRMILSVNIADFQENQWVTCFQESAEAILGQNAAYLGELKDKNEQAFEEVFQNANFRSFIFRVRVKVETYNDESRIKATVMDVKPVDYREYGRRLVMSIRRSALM
active: [12] -0.326
inactive: [1] 0.028 | [2] -0.047 | [3] -0.002 | [4] 0.05 | [5] 0.044 | [6] 0.039 | [7] 0.125 | [8] 0.104 | [9] 0.069 | [10] 0.068 | [11] -0.108 | [13] 0.083 | [14] 0.09 | [15] -0.028 | [16] -0.02 | [17] 0.044 | [18] 0.063 | [19] -0.048 | [20] -0.079

RCN3 (UniProt Q96D15)
Sequence of UniProt Q96D15 (Q96D15 whole entry, looked up): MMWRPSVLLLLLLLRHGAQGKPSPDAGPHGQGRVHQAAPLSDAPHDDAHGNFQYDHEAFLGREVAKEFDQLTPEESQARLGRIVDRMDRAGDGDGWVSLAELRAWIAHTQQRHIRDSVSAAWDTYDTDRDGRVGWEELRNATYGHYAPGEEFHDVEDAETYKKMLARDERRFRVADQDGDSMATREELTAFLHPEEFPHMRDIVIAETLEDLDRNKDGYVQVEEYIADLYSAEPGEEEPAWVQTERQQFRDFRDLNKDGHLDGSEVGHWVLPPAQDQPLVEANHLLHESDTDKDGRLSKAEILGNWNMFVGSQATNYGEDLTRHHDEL
inactive: [1] -0.055 | [2] 0.029 | [3] -0.028 | [4] -0.073 | [5] 0.077 | [6] -0.003 | [7] -0.053 | [8] -0.145 | [9] -0.023 | [10] -0.011 | [11] -0.033 | [12] 0.053 | [13] -0.031 | [14] -0.118 | [15] 0 | [16] -0.007 | [17] -0.019 | [18] 0.029 | [19] -0.03 | [20] -0.234

RABGAP1L isoform 3 (UniProt Q5R372)
inactive: [1] 0.002 | [2] 0.018 | [3] 0.018 | [4] -0.005 | [5] -0.058 | [6] -0.008 | [7] 0.073 | [8] 0.03 | [9] 0.034 | [10] 0.022 | [11] -0.046 | [12] -0.107 | [13] 0.053 | [14] 0.08 | [15] -0.028 | [16] -0.034 | [17] -0.011 | [18] -0.026 | [19] 0.02 | [20] 0.025

RPS13 (UniProt P62277)
inactive: [1] 0.006 | [2] 0.022 | [3] -0.044 | [4] -0.057 | [5] 0.119 | [6] -0.144 | [7] -0.09 | [8] 0.091 | [9] 0.045 | [10] -0.101 | [11] 0.219 | [12] 0.567 | [13] 0.035 | [14] -0.324 | [15] 0.055 | [16] 0.236 | [17] -0.066 | [18] -0.12 | [19] 0.219 | [20] 0.243

RIOK3 (UniProt O14730)
Sequence of UniProt O14730 (O14730 whole entry, looked up): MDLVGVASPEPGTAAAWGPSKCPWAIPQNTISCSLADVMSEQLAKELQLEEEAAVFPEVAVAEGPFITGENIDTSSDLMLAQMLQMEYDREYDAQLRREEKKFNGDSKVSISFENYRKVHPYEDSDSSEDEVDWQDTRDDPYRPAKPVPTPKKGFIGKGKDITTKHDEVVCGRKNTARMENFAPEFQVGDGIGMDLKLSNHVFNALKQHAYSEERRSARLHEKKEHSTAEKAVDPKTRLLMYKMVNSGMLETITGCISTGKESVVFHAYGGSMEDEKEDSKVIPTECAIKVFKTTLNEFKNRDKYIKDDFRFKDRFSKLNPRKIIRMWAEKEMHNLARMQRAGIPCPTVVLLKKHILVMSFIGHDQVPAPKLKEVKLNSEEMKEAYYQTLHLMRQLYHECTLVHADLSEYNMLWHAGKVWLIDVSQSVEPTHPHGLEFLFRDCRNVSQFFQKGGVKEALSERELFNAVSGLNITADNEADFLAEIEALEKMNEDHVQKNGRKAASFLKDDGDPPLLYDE
inactive: [1] 0.026 | [2] 0.021 | [3] 0.009 | [4] 0.014 | [5] -0.094 | [6] -0.012 | [7] -0.012 | [8] 0.011 | [9] -0.003 | [10] -0.003 | [11] 0.084 | [12] 0.04 | [13] -0.01 | [14] 0.072 | [15] 0.001 | [16] -0.053 | [17] -0.011 | [18] 0.024 | [19] -0.023 | [20] -0.041
